The nature of assay [1]: qHTS assay to identify small molecule antagonists of the estrogen receptor alpha (ER-alpha) signaling pathway using the BG1 cell line in the presence of 0.1 nM 17-beta-estradiol - cell viability counter screen (AID 1259241). Further: nearly all actives have a fitted effect of over 40% in size. Further: potency means the concentration at half of the fitted maximal effect. In outline:
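VM7Luc4E2, 4,000 cells/well, phenol red-free medium + 10% charcoal-stripped FBS; 24 hr plating; cpd + 0.1 nM E2 final, 22 hr 37C/5% CO2; CellTiter-Fluor 30 min, fluorescence.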

Assay [2] is described as follows: qHTS assay to identify small molecule antagonists of the androgen receptor (AR) signaling pathway using the MDA cell line in the presence of 0.5 nM R1881 - cell viability counter screen (AID 1259242). Further: nearly all actives have a fitted effect of over 45% in size. Further: potency means the concentration at half of the fitted maximal effect. In outline: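 Human breast carcinoma MDA-kb2 cells, cultured without CO2, receive compounds alongside 0.5 nM (final) R1881 agonist. After 16 hr at 37C, viability is taken as live-cell protease signal.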
(qHTS replaces the single test concentration by a dilution series.)

The target in assay [3] is Estrogen receptor (Homo sapiens) (UniProt P03372). The assay is described as follows: qHTS assay to identify small molecule antagonists of the estrogen receptor alpha (ER-alpha) signaling pathway using the BG1 cell line in the presence of 0.1 nM 17-beta-estradiol (AID 1259244). Further: nearly all actives have a fitted effect of over 50% in size. The essentials: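 Seeding of stripped-serum-adapted VM7Luc4E2 cells, 24 h attachment, compound transfer, then 0.1 nM final 17beta-estradiol; after 22 h incubation, ONE-Glo reagent and luminescence reading.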
Estrogen receptor (Homo sapiens), sequence (P03372 whole entry, looked up): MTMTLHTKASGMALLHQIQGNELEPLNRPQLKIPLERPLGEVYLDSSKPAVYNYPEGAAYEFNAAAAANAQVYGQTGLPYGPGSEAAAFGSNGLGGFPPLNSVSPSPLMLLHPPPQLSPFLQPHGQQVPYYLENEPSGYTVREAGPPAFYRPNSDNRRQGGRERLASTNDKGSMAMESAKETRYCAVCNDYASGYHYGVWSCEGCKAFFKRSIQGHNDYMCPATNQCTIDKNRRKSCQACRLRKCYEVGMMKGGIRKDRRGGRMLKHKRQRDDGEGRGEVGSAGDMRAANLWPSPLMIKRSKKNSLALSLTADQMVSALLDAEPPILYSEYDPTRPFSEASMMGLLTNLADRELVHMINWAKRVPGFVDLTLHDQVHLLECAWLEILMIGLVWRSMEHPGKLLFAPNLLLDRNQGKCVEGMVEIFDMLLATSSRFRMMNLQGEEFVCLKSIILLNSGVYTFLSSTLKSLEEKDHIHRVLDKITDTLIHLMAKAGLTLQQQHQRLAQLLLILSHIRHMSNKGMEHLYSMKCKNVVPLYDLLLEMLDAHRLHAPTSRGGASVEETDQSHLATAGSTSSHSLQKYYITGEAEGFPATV

The nature of assay [4]: qHTS assay to identify small molecule HDAC inhibitors (AID 1259364).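 Further: wild-type HCT-116 cells with endogenous class I/II HDAC activity; top concentration of the series differs between compounds; nearly all actives have a fitted effect of over 45% in size.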 The essentials: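 After a 2 hr compound incubation (37C, 5% CO2), HCT-116 cells seeded at 1,500/well the day before received HDAC-Glo reagent; signal read as luminescence after 30 min at room temperature.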
Assay [5] can be described thus: qHTS assay to identify small molecule HDAC inhibitors - cell viability counter screen (AID 1259365). Further: nearly all actives have a fitted effect of over 50% in size. Further: potency means the concentration at half of the fitted maximal effect. The essentials:
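Luminescence from CellTiter-Glo, developed 30min at room temperature, reports viability of wild-type HCT-116 cells treated 2hr with compounds at 37 C and 5% CO2 after overnight plating.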

The nature of assay [6]: qHTS assay to identify small molecule agonists of the sonic hedgehog signaling (Shh) pathway (AID 1259368; calls by dose curve;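 further: NIH/3T3-derived 3T3Gli1-Luc cells carrying a stable Gli1-driven firefly luciferase reporter; series mostly up to about 92 µM; nearly all actives have a fitted effect of over 15% in size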). The essentials:
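Stable NIH/3T3 Gli1-Luc reporter clone; 24 hr cpd exposure after a 4 hr settling period; luminescence endpoint.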

The nature of assay [7]: qHTS assay to identify small molecule phospholipidosis (PLD) inducers (AID 1259344; active means well fitted curve in the direction sought with a large enough effect; an effect the other way counts as inactive or inconclusive). In outline: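 Accumulated phospholipid, stained red by LipidTOX during 24 h compound treatment of HepG2 cells at 37 C, is quantified from images as pit number and intensity, normalised per cell using Hoechst-stained nuclei.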
Assay [8] can be described thus: qHTS assay to identify small molecule agonists of the sonic hedgehog signaling (Shh) pathway - cell viability counter screen (AID 1259366). Further: nearly all actives have a fitted effect of over 50% in size. Further: potency means the concentration at half of the fitted maximal effect. The essentials: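 Cytotoxicity counter screen run in the same wells as the Shh reporter assay. NIH/3T3 cells carrying a Gli1 response element–driven luciferase were treated with DMSO-dissolved compounds for 24hr, and live-cell protease activity was measured with CellTiter-Fluor.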

Assay [9] in a line: qHTS assay to identify small molecule antagonists of the sonic hedgehog signaling (Shh) pathway - cell viability counter screen (AID 1259367). Further: nearly all actives have a fitted effect of over 55% in size. Further: potency means the concentration at half of the fitted maximal effect. In outline: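 CellTiter-Fluor signal in conditioned medium-stimulated 3T3 Gli1-Luc cells, 23 hr compound exposure, 37C.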

Values without a mark were called inactive. Results filed as inconclusive are left out. Activity calls are given as the source filed them. Unless noted, the call rests on the fitted dose curve; in most records, active means well fitted curve in the direction sought with a large enough effect in the repeat runs; inconclusive means weak or mixed curves; inactive means no such curve, though single readings can be large; an effect the other way counts as inactive or inconclusive.

For `c1cc[c]([Bi]([c]2ccccc2)[c]2ccccc2)cc1`, the Potency result in assay [1], in [2], in assay [3], in [4], in [5] and in assay [6] was “inactive” in each case.

For the compound `C[N+]1(C)CCC(=C(c2ccccc2)c2ccccc2)CC1`, the Potency entry in [1], in assay [2], in [4], in assay [5], in assay [8] and in assay [9] was “inactive” each time. Moreover, the Potency result in [6] is “inactive”. Also, the call in assay [7] was inactive.

`N#C/C(=C1\SCC(c2ccccc2Cl)S1)n1ccnc1` (stereo not drawn): the Potency entry in assay [1], in assay [2], in assay [4], in assay [5], in assay [9] and in assay [6] was “inactive” each time. Besides, in assay [7], the compound was classed as inactive.

For `C=C(C)C(=O)OCCOC(=O)CC(C)=O`, the Potency entry in assay [1], in [2], in assay [4], in assay [5], in [8] and in [9] was “inactive” in each case. In [6], the Potency entry was “inactive”.

With `CCCCCCCC/C=C\CCCCCCCC(=O)OC`, the Potency entry in assay [1], in assay [2], in assay [4], in assay [5], in assay [8] and in [9] was “inactive” throughout.

Consider `CN(C(=O)C(Cl)Cl)c1ccc(OC(=O)c2ccco2)cc1`, for which the Potency result in assay [1], in assay [2], in [4], in assay [5], in [9] and in assay [6] was “inactive” throughout. The compound was called inactive in assay [7].

In the case of `CCCCC/C(=C\c1ccccc1)CO`, the Potency result in [1], in assay [2], in assay [4], in [5], in assay [8] and in assay [9] was “inactive” in each case. Besides, in assay [6], the Potency entry is “inactive”.

As to `CN1CCN(CCCN2c3ccccc3Sc3ccc(S(=O)(=O)N(C)C)cc32)CC1`, the Potency result in [1], in assay [2], in assay [4], in assay [5] and in assay [6] was “inactive” throughout. Also, the call in [7] was inactive. Further, the Potency in assay [8] was 11.9 µM (active).

Consider `CCCCC(CC)COC(=O)COc1ccc(Cl)cc1C` (stereo not drawn), for which the Potency result in assay [1], in assay [2], in assay [3], in assay [4], in [5] and in assay [9] was “inactive” in each case. In addition, the Potency entry in assay [6] was “inactive”.

Take `Nc1nccs1`: the Potency entry in assay [1], in [2], in [4], in [5], in assay [8] and in assay [9] was “inactive” in each case. Also, the result in assay [7] was inactive.

As to `Cc1cc(OI)c(C(C)C)cc1-c1cc(C(C)C)c(OI)cc1C`, the Potency result in [1], in [2], in assay [4], in assay [5], in assay [9] and in assay [6] was “inactive” in each case. Further, the result in [7] was inactive.

On to `CC(=O)Oc1ccc2c(c1)CC[C@@H]1[C@@H]2CC[C@]2(C)[C@@H](O)CC[C@@H]12`, for which the Potency result in assay [1], in assay [2], in assay [4], in assay [5], in assay [8] and in assay [9] was “inactive” throughout. Besides, in assay [6], the Potency entry was “inactive”. Further, the outcome in [7] was inactive.

Take `Cc1ccccc1N1C(=O)c2cc(S(N)(=O)=O)c(Cl)cc2NC1C` (stereo not drawn): the Potency result in assay [1], in [2], in assay [4], in assay [5], in [8] and in assay [9] was “inactive” throughout. Also, the Potency result in [6] was “inactive”. The compound was called inactive in [7].

As for `CC(C)CCCCCOC(=O)CCCCC(=O)OCCCCCC(C)C`, the Potency entry in assay [1], in [2], in assay [4], in [5], in assay [8] and in assay [9] was “inactive” in each case. The Potency entry in assay [6] is “inactive”.

On to `COc1ccccc1N=Nc1c(S(=O)(=O)O)cc2cc(S(=O)(=O)O)cc(NC(C)=O)c2c1O`, for which the Potency was 22.9 µM (active) in assay [1]; 25.7 µM (active) in assay [2]; 25.7 µM (active) in assay [5]; 25.7 µM (active) in assay [8]; 25.7 µM (active) in assay [9]. Further, the Potency entry in assay [4] and in [6] was “inactive” each time.

Regarding `CC1CC(O)CC(C)(C)C1` (stereo not drawn), the Potency result in assay [1], in [2], in assay [4], in [5], in [9] and in [6] was “inactive” in each case. Further, in assay [7], the result was inactive.

Turning to `CCC(C)=O`, the Potency entry in [1], in assay [2], in [4], in assay [5], in assay [8] and in assay [9] was “inactive” in each case. For the same compound, the Potency result in assay [6] was “inactive”.

Consider `N#C/C(=C1/SC[C@@H](c2ccc(Cl)cc2Cl)S1)n1ccnc1`, for which the Potency entry in [1], in assay [2], in [4], in assay [5], in [8] and in assay [9] was “inactive” throughout. In addition, the Potency entry in assay [6] is “inactive”. Also, the result in assay [7] was inactive.
